This note sets out measurements from PubChem BioAssay (NCATS).

The structures appear in SMILES notation. Results filed as inconclusive are left out. Calls of active or inactive are those of the source. Unless noted, the call rests on the fitted dose curve; in most records, active means well fitted curve in the direction sought with a large enough effect; inconclusive means small, poorly fitted or top-dose-only effect, or another doubt; inactive means no such curve, though single readings can be large; an effect the other way counts as inactive or inconclusive.

Test [1] addresses Guanine nucleotide-binding protein G(i) subunit alpha-1 (Homo sapiens) (UniProt P63096). As to the kind of experiment: qHTS Assay for Inhibitors of RGS12 GoLoco Motif Activity (Green Fluorophore) (AID 879).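 Further: negative values mean loss of peptide binding seen as reduced polarization.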 A digest of the protocol: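 Fluorescence polarization assay: 50 nM Gαi1 with 10 nM FITC-labeled RGS12 GoLoco peptide in 10 mM Tris pH 7.5, 150 mM NaCl, 0.1 mM GDP, 0.05% NP40, 10 min at room temperature with compound.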

Test [2] in a line: qHTS Assay for Identification of Small Molecule Antagonists for NFkB Signaling Pathway (AID 895; active means well fitted inhibition curve with a large enough effect in the signal ratio, with a control signal flat, not every such curve was filed as active; the % refers to the signal ratio). A digest of the protocol:
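NFkB-bla ME-180 cervical carcinoma cells with beta-lactamase reporter under NFkB response element; compounds added, then TNF alpha at 10 pM final (EC50), 5 h at 37 C. LiveBLAzer substrate 2 h, room temperature; emission 460/530 nm at 405 nm excitation.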

Test [3] addresses Pyruvate kinase (Leishmania mexicana) (UniProt Q27686). As to the kind of experiment: qHTS Validation Assay for Inhibitors of Leishmania Mexicana Pyruvate Kinase (AID 945). Further: potency means the concentration at half of the fitted maximal effect. The method in brief: (§1)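 Substrate mix (0.5 mM PEP, 0.1 mM ADP, 7 mM MgCl2, 50 mM KCl, pH 7.2 imidazole) received compound by pin tool, then 0.2 nM LmPYK E451W. After 1 h at room temperature, PKLight was added and luminescence measured.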

In test [4] the target is Pyruvate kinase PKM (Homo sapiens) (UniProt P14618). As to the kind of experiment: qHTS Assay for Activators of Human Muscle Pyruvate Kinase (AID 954; active means well fitted curve in the direction sought with a large enough effect, not every such curve was filed as active). The method in brief:
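Purified human PKM2 (0.1 nM) with 0.5 mM PEP (Km) and 0.1 mM ADP in 50 mM imidazole pH 7.2, KCl, MgCl2, 1 h at room temperature; ATP formed read by coupled luciferase luminescence. Normalized to no-enzyme/110 uM thiadiazolimine inhibition; 0.3 nM enzyme column for activation.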

The target is the same in test [5]. As to the kind of experiment: qHTS Assay for Inhibitors of Human Muscle Pyruvate Kinase (AID 958). Conditions: purified human PKM enzyme activity. The method in brief: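 Luminescence from a luciferase ATP-detection/stop reagent reported PKM2 activity. Reactions contained 0.1 nM purified human enzyme, 0.5 mM PEP, 0.1 mM ADP and 7 mM MgCl2 at pH 7.2, run 1 h at RT.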

Test [6] concerns the target Pyruvate kinase (Leishmania mexicana) (UniProt Q27686). As to the kind of experiment: qHTS Validation Assay for Activators of Leishmania Mexicana Pyruvate Kinase (AID 959). A digest of the protocol:
as §1

Test [7] addresses Alpha-galactosidase A (Homo sapiens) (UniProt P06280). As to the kind of experiment: Counterscreen for Glucocerebrosidase Inhibitors: qHTS Assay for Human alpha-Galactosidase at pH 4.5 (AID 992). A digest of the protocol: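 Human enzyme (2 nM) with 80 uM 4-methylumbelliferyl alpha-D-galactopyranoside in 50 mM citric acid, 0.005% Tween-20, pH 4.5, 20 min at room temperature. Compounds 0.7 nM–77 uM; fluorescence Ex 365/Em 440 after pH 10 stop; AC50 from Hill fits.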

In test [8] the target is alpha-glucosidase (Oryza sativa, rice) (UniProt Q653V4). Put plainly: Counterscreen for Glucocerebrosidase Inhibitors: qHTS Assay for Rice alpha-Glucosidase at pH 5.0 (AID 997). The method in brief:
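Rice alpha-glucosidase (4 nM final) with 400 uM 4-methylumbelliferyl-alpha-D-glucopyranoside in citrate buffer pH 5.0, 20 min at room temperature, stopped at pH 10; fluorescence 365/440 nm, compounds 0.7 nM–77 uM, AC50 from Hill fits.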

Test [9] has as its target DNA dC->dU-editing enzyme APOBEC-3G (Homo sapiens) (UniProt Q9HC16). Put plainly: qHTS for inhibitors of Vif-A3G interactions: Validation (AID 588379). A digest of the protocol:
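HeLa cells stably expressing Vif and A3G-eYFP, 700 cells/well, incubated overnight at 37 deg C, then exposed to compound overnight at 37 deg C. Inhibition of Vif-mediated degradation read as increased yellow fluorescence (Ex 488/Em 500-530) by laser-scanning cytometry.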

Test [10] in a line: S16 Schwann cell viability assay (CellTiter-Glo assay) (AID 624031).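 Further: cellular ATP luminescence as a viability measure; nearly all actives have a fitted effect of over 70% in size.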 A digest of the protocol:
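Luminescent ATP read-out (CellTiter-Glo) after 24 h compound exposure of native S16 rat Schwann cells at 37 °C. Signals were normalized between cell-free wells and DMSO-treated cells, set as 0% activity.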

The nature of test [11]: S16 Schwann cell PMP22 intronic element firefly luciferase assay (AID 624032). Further: nearly all actives have a fitted effect of over 30% in size. The method in brief: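 Rat S16 Schwann cells stably carrying a PMP22 intronic element-driven Fluc reporter were seeded overnight, then exposed to compounds for 24 h at 37 °C. Luminescence was normalized to PTC124 (positive control) and DMSO (0% activity).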
For the next test, the system named is CP260. As to the kind of experiment: qHTS profiling for inhibitors of Plasmodium falciparum proliferation (AID 504749). Further: nearly all actives have a fitted effect of over 60% in size. The settings on record: P. falciparum in erythrocytes, SYBR Green DNA, 72 h; series mostly up to 28.7 µM. The method in brief:
(§2)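 P. falciparum-infected erythrocytes (0.3% parasitemia, 2.5% hematocrit final) were exposed to compounds for 72 h at 37 C in 5% CO2, then lysed with SYBR Green buffer overnight at room temperature; parasite DNA fluorescence was normalized to artemisinin and DMSO controls.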

The next test deals with CP297. The test is described as above. Conditions: P. falciparum in erythrocytes, SYBR Green DNA, 72 h; series mostly up to 28.7 µM. The method in brief: as §2
In the next test the test system is CP315. The description is as above. The settings on record: P. falciparum in erythrocytes, SYBR Green DNA, 72 h; series mostly up to 28.7 µM. The method in brief: as §2
Another test relates to JCK. The test is described as above. The settings on record: P. falciparum in erythrocytes, SYBR Green DNA, 72 h; series mostly up to 28.7 µM. The method in brief: as §2
The target in test [12] is Cytochrome P450 2D6 (Homo sapiens) (UniProt P10635). Put plainly: qHTS Assay for Inhibitors and Substrates of Cytochrome P450 2D6 (AID 891). Further: potency means the concentration at half of the fitted maximal effect; nearly all actives have a fitted effect of over 60% in size. A digest of the protocol:
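Human CYP2D6 (5 nM) with 30 uM Luciferin-ME EGE (at Km) in 100 mM KPO4, compound preincubated 10 min, then NADPH regeneration system for 60 min at room temperature. Luciferin read by luminescence; normalized to 1.43 uM quinidine.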

Chain of Pyruvate kinase PKM (Homo sapiens) (P14618 whole entry, looked up): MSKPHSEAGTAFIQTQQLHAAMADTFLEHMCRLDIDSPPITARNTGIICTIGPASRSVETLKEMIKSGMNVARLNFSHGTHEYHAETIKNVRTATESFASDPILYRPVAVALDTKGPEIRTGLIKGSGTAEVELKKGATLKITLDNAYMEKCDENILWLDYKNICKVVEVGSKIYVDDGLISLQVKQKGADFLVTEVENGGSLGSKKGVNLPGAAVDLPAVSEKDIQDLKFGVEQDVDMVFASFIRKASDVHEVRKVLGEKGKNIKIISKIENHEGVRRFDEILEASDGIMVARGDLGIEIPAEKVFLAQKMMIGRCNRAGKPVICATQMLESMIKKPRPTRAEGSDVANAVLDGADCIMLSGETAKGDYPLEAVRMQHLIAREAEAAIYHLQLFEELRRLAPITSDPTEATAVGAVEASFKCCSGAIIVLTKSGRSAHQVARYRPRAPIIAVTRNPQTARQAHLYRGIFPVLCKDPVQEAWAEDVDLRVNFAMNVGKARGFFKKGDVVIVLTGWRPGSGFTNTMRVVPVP
Chain of Pyruvate kinase (Leishmania mexicana) (Q27686 2-499 E452W): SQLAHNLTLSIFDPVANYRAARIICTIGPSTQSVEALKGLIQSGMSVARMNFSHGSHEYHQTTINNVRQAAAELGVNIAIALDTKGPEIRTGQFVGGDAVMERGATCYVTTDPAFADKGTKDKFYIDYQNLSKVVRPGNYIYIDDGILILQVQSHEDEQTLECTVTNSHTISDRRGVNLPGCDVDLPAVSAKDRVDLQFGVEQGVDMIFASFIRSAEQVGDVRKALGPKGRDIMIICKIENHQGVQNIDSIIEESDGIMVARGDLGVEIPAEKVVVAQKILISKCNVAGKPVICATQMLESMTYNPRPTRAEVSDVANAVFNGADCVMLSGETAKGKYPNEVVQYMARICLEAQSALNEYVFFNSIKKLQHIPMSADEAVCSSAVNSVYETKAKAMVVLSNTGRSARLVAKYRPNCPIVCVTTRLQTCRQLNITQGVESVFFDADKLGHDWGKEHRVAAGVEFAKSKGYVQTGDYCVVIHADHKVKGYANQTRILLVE
Chain of Guanine nucleotide-binding protein G(i) subunit alpha-1 (Homo sapiens) (P63096 whole entry, looked up): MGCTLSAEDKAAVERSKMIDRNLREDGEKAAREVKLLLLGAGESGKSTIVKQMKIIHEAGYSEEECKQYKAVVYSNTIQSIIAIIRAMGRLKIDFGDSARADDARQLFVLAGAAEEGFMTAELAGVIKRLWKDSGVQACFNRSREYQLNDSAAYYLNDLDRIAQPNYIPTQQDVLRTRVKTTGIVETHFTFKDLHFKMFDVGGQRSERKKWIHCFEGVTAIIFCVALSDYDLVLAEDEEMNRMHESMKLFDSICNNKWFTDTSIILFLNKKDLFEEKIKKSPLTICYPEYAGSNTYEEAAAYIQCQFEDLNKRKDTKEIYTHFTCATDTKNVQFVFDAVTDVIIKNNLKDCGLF
Chain of Alpha-galactosidase A (Homo sapiens) (P06280 whole entry, looked up): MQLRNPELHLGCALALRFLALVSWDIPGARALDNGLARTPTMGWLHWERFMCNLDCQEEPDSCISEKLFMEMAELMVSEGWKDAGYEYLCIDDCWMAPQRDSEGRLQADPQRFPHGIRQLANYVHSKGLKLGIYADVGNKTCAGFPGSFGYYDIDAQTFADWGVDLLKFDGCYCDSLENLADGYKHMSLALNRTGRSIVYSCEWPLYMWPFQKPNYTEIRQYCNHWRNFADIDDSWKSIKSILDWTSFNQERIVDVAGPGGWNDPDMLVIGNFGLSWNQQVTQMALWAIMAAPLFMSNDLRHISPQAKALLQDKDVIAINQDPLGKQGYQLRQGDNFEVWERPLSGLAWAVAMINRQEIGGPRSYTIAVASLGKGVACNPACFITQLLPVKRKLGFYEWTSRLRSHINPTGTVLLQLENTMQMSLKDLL
Chain of DNA dC->dU-editing enzyme APOBEC-3G (Homo sapiens) (Q9HC16 whole entry, looked up): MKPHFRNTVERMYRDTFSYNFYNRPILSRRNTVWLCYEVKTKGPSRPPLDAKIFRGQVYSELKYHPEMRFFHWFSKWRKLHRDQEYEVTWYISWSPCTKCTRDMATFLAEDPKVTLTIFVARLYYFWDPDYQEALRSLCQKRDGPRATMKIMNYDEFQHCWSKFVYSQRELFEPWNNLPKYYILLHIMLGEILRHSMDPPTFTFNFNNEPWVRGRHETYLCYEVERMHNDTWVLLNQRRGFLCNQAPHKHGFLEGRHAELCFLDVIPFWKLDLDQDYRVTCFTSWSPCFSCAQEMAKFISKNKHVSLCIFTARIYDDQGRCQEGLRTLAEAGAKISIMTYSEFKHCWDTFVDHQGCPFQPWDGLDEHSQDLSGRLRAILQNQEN
Chain of Cytochrome P450 2D6 (Homo sapiens) (P10635 whole entry, looked up): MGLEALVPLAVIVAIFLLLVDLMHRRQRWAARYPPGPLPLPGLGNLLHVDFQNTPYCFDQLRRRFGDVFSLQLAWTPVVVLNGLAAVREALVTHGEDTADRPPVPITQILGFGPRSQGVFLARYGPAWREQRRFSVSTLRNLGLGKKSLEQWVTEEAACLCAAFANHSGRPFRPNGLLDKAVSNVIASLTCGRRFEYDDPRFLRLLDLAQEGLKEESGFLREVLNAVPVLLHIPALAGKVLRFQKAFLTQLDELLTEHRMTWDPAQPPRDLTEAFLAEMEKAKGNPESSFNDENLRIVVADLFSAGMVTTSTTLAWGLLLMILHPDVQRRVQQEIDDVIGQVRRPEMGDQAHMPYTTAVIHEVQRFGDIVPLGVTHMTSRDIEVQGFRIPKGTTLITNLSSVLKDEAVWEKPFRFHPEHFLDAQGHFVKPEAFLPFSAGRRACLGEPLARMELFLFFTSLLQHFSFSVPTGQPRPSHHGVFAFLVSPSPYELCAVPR

Turning to `Oc1ccc(/C=C\c2cc(O)cc(O)c2)cc1`, the result in [1], in test [4], in test [6], in test [7], in [8] and in test [9] was inactive. In addition, the outcome in [10] was inactive. Further, the Potency entry (in test [2]; in test [11]; in the test with CP260; in the test with CP297; in the test with CP315; in the test with JCK) was “inactive” throughout. Moreover, the Potency in test [3] is 2.51 µM (active); in test [5], 3.16 µM (active).

For `CNc1nc(-c2ccccc2CN(C)C)nc2ccccc12`, the Potency in test [12] is 3.98 µM (active).
